Records with an inconclusive call do not appear. Activity calls are given as the source filed them. Unless noted, calls follow the shape of the dose curve; as a rule, active = well fitted curve in the direction sought with a large enough effect; inconclusive = small, poorly fitted or top-dose-only effect, or another doubt; inactive = no such curve, though single readings can be large; an effect the other way counts as inactive or inconclusive. Bridge positions count the residues as written; N and C are the ends. Square brackets hold non-standard residues; d marks the D form. Peptide text beside a SMILES is read from it. * marks the point of attachment. Ileψ(thiazoline)Cys = CC[C@H](C)[C@H](N)C1=N[C@H](C(=O)*)CS1; d(aIle) = CC[C@H](C)[C@@H](N)C(=O)O; dOrn = NCCC[C@@H](N)C(=O)O

Sequence of Cytochrome P450 3A4 (Homo sapiens) (P08684 whole entry, looked up): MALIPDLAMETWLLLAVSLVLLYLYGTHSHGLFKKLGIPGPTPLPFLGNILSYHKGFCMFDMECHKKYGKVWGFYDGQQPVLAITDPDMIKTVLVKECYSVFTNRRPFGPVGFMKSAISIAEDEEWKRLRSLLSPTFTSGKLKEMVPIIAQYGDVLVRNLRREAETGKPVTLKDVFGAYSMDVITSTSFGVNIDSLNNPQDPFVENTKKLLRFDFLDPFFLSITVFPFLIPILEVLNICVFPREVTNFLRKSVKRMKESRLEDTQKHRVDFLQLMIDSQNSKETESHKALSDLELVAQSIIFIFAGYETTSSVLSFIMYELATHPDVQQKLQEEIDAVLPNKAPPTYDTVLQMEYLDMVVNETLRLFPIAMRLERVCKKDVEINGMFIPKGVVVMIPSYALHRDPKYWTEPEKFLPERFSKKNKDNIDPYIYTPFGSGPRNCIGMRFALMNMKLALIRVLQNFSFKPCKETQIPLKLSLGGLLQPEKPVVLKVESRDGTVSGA

The first assay concerns the target Cytochrome P450 3A4 (Homo sapiens) (UniProt P08684). As to the kind of experiment: qHTS Assay for Inhibitors and Substrates of Cytochrome P450 3A4 (AID 884). Also: nearly all actives have a fitted effect of over 50% in size. Also: potency is read from the fitted curve at half-maximal effect. As to activity change, negative = inhibition: % is scaled to controls: 0 for no effect and ±100 for the full control effect. The conditions noted are these: recombinant CYP3A4, Luciferin-PPXE luminescence; series mostly up to 57.1 µM; activity change, negative = inhibition: at the top concentration. The procedure, abridged: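 20 nM human CYP3A4 with 25 uM Luciferin-PPXE (at KM) in 200 mM KPO4, preincubated 10 min with compound; NADPH regeneration started a 60 min RT reaction. Luciferin detected by luminescence, normalized to 57 uM ketoconazole as full inhibition.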
(In general: qHTS replaces the single test concentration by a dilution series.)
On to `C#C[C@@]1(OC(C)=O)CC[C@@H]2[C@@H]3CCC4=C[C@@H](OC(C)=O)CC[C@H]4[C@H]3CC[C@]21C`, for which the “activity change, negative = inhibition” value is 172% [at 25.6 µM] (inactive).
For the compound `COc1ccc(CNc2ncncc2-c2ccccc2CN(C)C)c(OC)c1`, the Potency is 398 nM (active).
As for `O=C(c1cc(C(F)(F)F)cc(C(F)(F)F)c1)N1CCC[C@@]2(CCN(c3ccccn3)C2)C1`, the Potency was 3980 nM (active).

The target is the same in another assay. As to the kind of experiment: qHTS Assay for Activators of Cytochrome P450 3A4 (AID 885). Also: nearly all actives have a fitted effect of over 65% in size. Also: potency is read from the fitted curve at half-maximal effect. The conditions noted are these: recombinant CYP3A4, Luciferin-PPXE luminescence, 60 min; series mostly up to 57.1 µM; activity change, positive = activation: at the top concentration. The procedure, abridged: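 Quantitative HTS format: compounds preincubated with 20nM human CYP3A4 and Luciferin-PPXE substrate at KM, reaction started by NADPH regeneration, stopped after 60 min, luciferase luminescence read 20 min later.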
`C[C@H](NCCC(c1ccccc1)c1ccccc1)c1ccccc1`: the “activity change, positive = activation” value was -53.8% [at 25.6 µM] (inactive).
Consider `C#C[C@@]1(OC(C)=O)CC[C@@H]2[C@@H]3CCC4=C[C@@H](OC(C)=O)CC[C@H]4[C@H]3CC[C@]21C`, for which the Potency is 5010 nM (active).
For the compound `COc1ccc(CNc2ncncc2-c2ccccc2CN(C)C)c(OC)c1`, the “activity change, positive = activation” value was -92.4% (inactive).
Same read-out and setting: then `O=C(c1cc(C(F)(F)F)cc(C(F)(F)F)c1)N1CCC[C@@]2(CCN(c3ccccn3)C2)C1`, with -66.1% (inactive).

The target of the next assay is Cytochrome P450 2D6 (Homo sapiens) (UniProt P10635). As to the kind of experiment: qHTS Assay for Inhibitors and Substrates of Cytochrome P450 2D6 (AID 891). Also: potency is read from the fitted curve at half-maximal effect; nearly all actives have a fitted effect of over 60% in size. The conditions noted are these: recombinant CYP2D6, luciferin-ME EGE luminescence; series mostly up to 57.1 µM; activity change, negative = inhibition: at the top concentration. A digest of the protocol: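 Human CYP2D6 (5 nM) with 30 uM Luciferin-ME EGE (at Km) in 100 mM KPO4, compound preincubated 10 min, then NADPH regeneration system for 60 min at room temperature. Luciferin read by luminescence; normalized to 1.43 uM quinidine.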
Sequence of Cytochrome P450 2D6 (Homo sapiens) (P10635 whole entry, looked up): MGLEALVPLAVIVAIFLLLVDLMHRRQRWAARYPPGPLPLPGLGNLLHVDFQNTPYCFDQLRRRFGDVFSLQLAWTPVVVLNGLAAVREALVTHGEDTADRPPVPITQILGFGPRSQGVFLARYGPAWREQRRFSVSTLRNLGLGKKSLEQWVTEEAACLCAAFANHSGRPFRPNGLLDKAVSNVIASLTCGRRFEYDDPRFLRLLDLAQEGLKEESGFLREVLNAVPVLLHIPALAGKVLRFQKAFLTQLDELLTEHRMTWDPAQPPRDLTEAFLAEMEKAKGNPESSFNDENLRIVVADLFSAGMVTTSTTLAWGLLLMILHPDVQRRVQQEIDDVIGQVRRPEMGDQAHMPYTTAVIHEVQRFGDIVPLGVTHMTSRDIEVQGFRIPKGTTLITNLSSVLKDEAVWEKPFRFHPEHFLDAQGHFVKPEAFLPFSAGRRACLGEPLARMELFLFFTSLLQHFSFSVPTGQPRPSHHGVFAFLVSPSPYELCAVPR
As to `CN(C/C=C\c1ccccc1)Cc1cccc2ccccc12`, the Potency was 251 nM (active).
Take `C[C@H](NCCC(c1ccccc1)c1ccccc1)c1ccccc1`: the Potency was 158 nM (active).
The same measure, in the same setting: under `Cc1cccc(CN2CCN([C@@H](c3ccccc3)c3ccc(Cl)cc3)CC2)c1` stands 3160 nM (active).
On the same count and under the same terms, under `COc1ccc(CNc2ncncc2-c2ccccc2CN(C)C)c(OC)c1` stands 2510 nM (active).

For another assay, the target named is Cytochrome P450 2C19 (Homo sapiens) (UniProt P33261). Nature of the assay: qHTS Assay for Inhibitors and Substrates of Cytochrome P450 2C19 (AID 899). Also: nearly all actives have a fitted effect of over 60% in size. Also: potency is read from the fitted curve at half-maximal effect. As to activity, negative = inhibition: % is scaled to controls: 0 for no effect and ±100 for the full control effect. The conditions noted are these: recombinant CYP2C19, luciferin-H EGE luminescence; series mostly up to 57.1 µM; activity, negative = inhibition: at the top concentration. A digest of the protocol: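 Luminescence readout of luciferin formed from 10uM Luciferin-H EGE (KM level) by 5 nM CYP2C19 in 50mM KPO4. 60 min NADPH-driven reaction at 37C after 10 min compound preincubation; data scaled to 57uM ketoconazole inhibition.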
Sequence of Cytochrome P450 2C19 (Homo sapiens) (P33261 whole entry, looked up): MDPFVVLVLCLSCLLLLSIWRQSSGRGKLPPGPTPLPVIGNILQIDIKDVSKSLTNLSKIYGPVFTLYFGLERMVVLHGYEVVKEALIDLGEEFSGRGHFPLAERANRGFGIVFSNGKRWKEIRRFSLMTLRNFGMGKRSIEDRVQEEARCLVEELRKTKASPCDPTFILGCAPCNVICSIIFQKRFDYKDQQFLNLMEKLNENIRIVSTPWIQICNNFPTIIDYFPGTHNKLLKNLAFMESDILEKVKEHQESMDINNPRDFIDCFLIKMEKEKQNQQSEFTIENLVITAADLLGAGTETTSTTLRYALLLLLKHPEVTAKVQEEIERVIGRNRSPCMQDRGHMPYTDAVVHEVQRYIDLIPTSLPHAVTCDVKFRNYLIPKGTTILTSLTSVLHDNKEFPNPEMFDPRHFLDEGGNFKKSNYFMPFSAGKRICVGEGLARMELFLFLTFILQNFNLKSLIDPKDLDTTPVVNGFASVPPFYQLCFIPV
For the compound `CN(C/C=C\c1ccccc1)Cc1cccc2ccccc12`, the Potency is 501 nM (active).
Take `C[C@H](NCCC(c1ccccc1)c1ccccc1)c1ccccc1`: the Potency is 5010 nM (active).
With `C#C[C@]1(O)CC[C@@H]2[C@H]3CCC4=CCCC[C@@H]4[C@@H]3CC[C@@]21C`, the Potency was 3980 nM (active).
For `CN(C)CCO[C@@H](c1ccc(Cl)cc1)c1ccccn1`, the “activity, negative = inhibition” value is 73.5% [at 25.6 µM] (inactive).

Tested on in another assay: not listed separately
As to the kind of experiment: qHTS Assay for Identification of Small Molecule Agonists for Hypoxia Response Element Signaling Pathway (AID 914; active = well fitted activation curve with a large enough effect in the signal ratio, with a control signal flat, not every such curve was filed as active; the % refers to the signal ratio; also: % of control where 0% means no effect). The conditions noted are these: ME-180 (cervical carcinoma) HRE-bla reporter, beta-lactamase ratio, CoCl2, 17 h; activation: hits give high values. The procedure, abridged:
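ME-180 cells carrying an HRE-driven beta-lactamase reporter were treated with compounds in a titration series plus an EC50 level of CoCl2 for 17 h at 37 degrees Celsius; CCF4 readout as the 460nm/530nm ratio gave AC50 values.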
For the compound `C[C@@H]1[C@H]2CC[C@@H]3[C@@H]4CC=C5C[C@@H](N(C)C)CC[C@]5(C)[C@@H]4CC[C@@]32CN1C`, the activation is 23.8% (inactive).
On to `CC[C@H](C)[C@H](N)C1=N[C@H](C(=O)N[C@@H](CC(C)C)C(=O)N[C@@H](CCC(=O)O)C(=O)N[C@@H](C(=O)N[C@H]2CCCCNC(=O)[C@@H](CC(N)=O)NC(=O)[C@@H](CC(=O)O)NC(=O)[C@@H](Cc3cnc[nH]3)NC(=O)[C@@H](Cc3ccccc3)NC(=O)[C@@H]([C@@H](C)CC)NC(=O)[C@@H](CCCN)NC2=O)[C@@H](C)CC)CS1` ({Ileψ(thiazoline)Cys}-LE[d(aIle)]K[dOrn][d(aIle)][dF][dH][dD][dN]; lactam 4-C), for which the activation was -5.24% (inactive).
For the compound `CN1CCC2(CC1)CCN(C(=O)c1ccncc1)CC2`, the activation is 7.12% (inactive).
The same measure, in the same setting: then `C[C@@]12C=CC(=O)C=C1CC[C@H]1[C@H]3CC[C@](O)(C(=O)CO)[C@]3(C)CC(=O)[C@@H]12`, with -13.5% (inactive).
